FLuc counter: inhibits or activates purified firefly luciferase, miR-21 counter-screen | hit rate 6.9% among 360,000 | purified FLuc, Km substrates, luminescence inhibition | AID 588342 | Potency, µM (titrated, usually from 57.5 µM), hits mostly inhibitors; also: nearly all actives have a fitted effect of over 55% in size
Target sequence (P08659 whole entry, looked up): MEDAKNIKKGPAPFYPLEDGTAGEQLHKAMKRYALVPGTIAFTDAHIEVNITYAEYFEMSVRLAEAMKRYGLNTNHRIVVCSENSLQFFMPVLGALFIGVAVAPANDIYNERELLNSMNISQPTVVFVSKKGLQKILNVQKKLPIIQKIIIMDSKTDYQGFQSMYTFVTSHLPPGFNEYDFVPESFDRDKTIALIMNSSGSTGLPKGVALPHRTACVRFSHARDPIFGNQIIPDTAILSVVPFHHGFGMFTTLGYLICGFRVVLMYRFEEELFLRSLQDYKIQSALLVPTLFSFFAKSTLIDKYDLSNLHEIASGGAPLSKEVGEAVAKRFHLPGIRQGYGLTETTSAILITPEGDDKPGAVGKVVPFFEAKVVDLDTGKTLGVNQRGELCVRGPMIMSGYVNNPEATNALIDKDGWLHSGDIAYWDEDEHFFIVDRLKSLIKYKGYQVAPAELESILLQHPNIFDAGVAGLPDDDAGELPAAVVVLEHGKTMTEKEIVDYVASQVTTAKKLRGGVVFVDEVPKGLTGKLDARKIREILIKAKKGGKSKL
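Purified P. pyralis luciferase (10nM final) with 10uM D-luciferin and 10uM ATP (Km levels) in 50mM Tris acetate pH 7.5, 10mM Mg acetate, 0.01% Tween-20, 0.05% BSA; qHTS 6-point titration, ~60 µM downward; luminescence read.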
ELG1 genotox: genotoxicity induction in ELG1-luciferase HEK293T cells; Potency, µM (series often up to 46 µM), hits mostly activators; HEK293T ELG1-luciferase reporter, luminescence, 16 h; hit rate 1.3% among 330,000; also: nearly all actives have a fitted effect of over 60% in size
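DMSO vehicle served as control against compound-treated ELG1-luciferase HEK293T cells; exposure lasted 16 hr at 37 °C and 5% CO2, followed by ONE-Glo luminescence detection after 30 min.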
SMN2 splice enh: enhancers of SMN2 splice variant expression | HEK293 SMN2-luciferase splicing reporter, luminescence, 30-36 h | Potency, µM (top dose mostly 46.1 µM), hits mostly activators | hit rate 2.8% among 210,000 | AID 1458; also: nearly all actives have a fitted effect of over 55% in size
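HEK293 cells carry an SMN2 minigene-luciferase reporter in which exon 7 inclusion puts luciferase in frame. Cells were seeded at 2000 cells/well, attached for 10-12 hours, then exposed to compounds for 30-36 hours at 37C before ONE-Glo luminescence.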
Rab9 prom act: activates the Rab9 promoter; hit rate 2.8% among 320,000; Huh7 Rab9 promoter-luciferase reporter, luminescence, 24 h; Potency, µM (titrated, usually from 9.22 µM), most hits filed as activators; also: nearly all actives have a fitted effect of over 60% in size
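Cell-based reporter: Huh7 stable for Rab9 promoter-driven luciferase, plated in reduced-serum medium with 10% FBS at 1500 cells/well, compound-treated 24 h at 37 °C, luminescence read after 10 min reagent.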
KinaseGlo FLuc: counter-screen: inhibitors of Kinase-Glo firefly luciferase; Kinase-Glo luciferase, ATP luminescence, 8 min; Potency, µM (titrated, usually from 38.3 µM), usual class: inhibitors; hit rate 0.28% among 200,000; also: nearly all actives have a fitted effect of over 60% in size
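Compound is pinned into ATP-containing buffer (10 uM ATP, imidazole pH 7.2, 7 mM MgCl2). Kinase-Glo luciferase reagent is then added. Light output is recorded following an 8-min room-temperature incubation.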
NPC1 promoter act: NPC1 promoter activation; hit rate 2.4% among 320,000; Potency, µM (top dose mostly 9.22 µM), most hits filed as activators; Huh7 NPC1 promoter luciferase reporter, 24 h; AID 485313; also: nearly all actives have a fitted effect of over 60% in size
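Compounds in DMSO were transferred onto Huh7 NPC1-luciferase reporter cells pre-incubated 2 h; after 24 h at 37 °C, Amplite reagent was dispensed and luminescence recorded 10 min later.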
A number is an active result; i = inactive; ? = inconclusive; nt = no result shown; [ ] = remark or other dose. A selection: hits, their analogues and other compounds. The true share with any hit is near 7.4%. Calls follow the shape of the dose curve; as a rule, active = well fitted curve in the direction sought with a large enough effect; inconclusive = small, poorly fitted or top-dose-only effect, or another doubt; inactive = no such curve, though single readings can be large; an effect the other way counts as inactive or inconclusive.

SMILES | FLuc counter | ELG1 genotox | SMN2 splice enh | Rab9 prom act | KinaseGlo FLuc | NPC1 promoter act
Clc1cccc(-c2ccc(CNCCCN3CCOCC3)o2)c1 | i | i | nt | i | i | i
O=C(NCc1cccnc1)c1ccc(-c2ccc(Cl)cc2)o1 | ? | i | nt | i | i | i
CCc1ccc(-c2ccc(SCC(=O)NCC3CCCO3)nn2)cc1 (centres undefined) | 3.4µM | i | 14µM | ? | i | ?
CCn1c2c(c(=O)n3ncc(C(=O)Nc4ccc(C(=O)OC)cc4)c13)CN(Cc1ccc(OC)cc1)CC2 | i | nt | nt | nt | nt | nt
N#C/C(=C\c1ccc(-c2ccc(F)cc2F)o1)c1nc2ccccc2[nH]1 | i | nt | i | nt | nt | nt
c1ccc(N2CCCCC2)c(Nc2nc3ccccc3n3cnnc23)c1 | i | i | nt | i | nt | i
Cc1nc(NC(=O)c2ccccc2)sc1-c1csc(N)n1 | 9.53µM | i | i | i | i | ?
O=C(c1ccco1)N1CCN(Cc2csc(-c3ccccc3Cl)n2)CC1 | ? | i | nt | nt | nt | ?
O=C(Nc1nccs1)c1cc(Cl)ccc1[N+](=O)[O-] | i | i | i | i | i | i
C/C(=N\Nc1nc(C)cc(-c2ccccc2)n1)c1ccccc1 | 2.7µM | i | nt | i | nt | i
Cc1nnc2sc(-c3ccc(N(C)C)cc3)nn2c1=O | 7.6µM | 16µM | nt | ? | nt | 3.2µM
CC(C)c1ccc(/C=N/NC(=O)c2ccc(-n3cnnn3)cc2)cc1 | 5.4µM | i | nt | i | nt | i
Cc1ccc(N=Nc2ccc3ccccc3c2O)cc1 | 0.24µM | ? | nt | 2.5µM | nt | 0.56µM
O=C1OC(C(=O)Nc2ccccc2)Cc2ccccc21 (centres undefined) | 16.9µM | i | i | ? | i | i
O=C(COC(=O)/C=C/c1cccc(Cl)c1)NC1CC1 | i | i | nt | i | nt | i
O=C1CCCC(O)=C1N=Nc1ccc2c(c1)OCO2 | 9.53µM | 16.4µM | 15.8µM | 3.16µM | ? | ?
COc1cc2ccccc2cc1C(=O)Nc1ccc(C)cn1 | 3µM | 2.9µM | nt | ? | nt | ?
C=CCn1cc(/C=N/Nc2nc3ccccc3[nH]2)c2ccccc21 | 5.4µM | i | i | i | i | i
CCCOc1ccccc1NC(=O)Nc1ccccc1Cl | i | i | i | 2.8µM | i | 3.5µM
COc1ccc(-n2c(=O)c3ccc(C(=O)NCc4ccc(C)cc4)cc3n(CC(=O)Nc3cccc(F)c3)c2=O)cc1 | i | nt | i | nt | nt | nt
CC(=O)c1sc(NC(=O)c2c(F)cccc2F)nc1C | i | i | i | i | i | i
COc1ccc(NC(=O)Nc2ccc(C(C)C)cc2)cc1 | ? | i | nt | ? | nt | i
CCOc1ccccc1-n1c(SCC(=O)Nc2ccccc2C(=O)O)nc2ccccc2c1=O | 12µM | i | nt | ? | nt | ?
CCN(CC(=O)Nc1c(F)cccc1F)C(=O)c1csc2c1CCCC2 | i | i | nt | i | nt | i
CC(C)COc1ccc(C(=O)Nc2cccc(-c3nc4ccccc4[nH]3)c2)cc1 | ? | nt | i | nt | nt | nt
SMILES | FLuc counter | ELG1 genotox | SMN2 splice enh | Rab9 prom act | KinaseGlo FLuc | NPC1 promoter act
Cc1nn(C)c2c1c(C(F)(F)F)cc(=O)n2CC(=O)NCc1ccc(OC(C)C)cc1 | i | nt | nt | nt | nt | nt
COc1ccc(OC)c(NC(=O)CSCC(=O)O)c1 | i | i | i | i | i | i
CC(C)C(=O)Nc1ccc(Nc2ccccc2)cc1 | 19µM | i | i | i | i | i
Cc1ccc(NC(=O)Nc2cc(C)on2)cc1 | 15µM | i | ? | ? | i | ?
Cc1cccc(NC(=O)CSc2nnnn2-c2ccc3c(c2)OCCO3)n1 | i | i | nt | i | i | i
COc1ccc(C(=O)Cc2nnc(C)s2)c(OC)c1 | ? | ? | ? | ? | i | i
COc1cccc(N=c2oc3ccc(OC)cc3cc2-c2nc3ccccc3[nH]2)c1 | 19µM | nt | ? | nt | i | nt
CCn1cnc2cc(NCc3ccc(C)cc3)ccc21 | 15µM | 8.2µM | 13µM | 4µM | i | 2.8µM
CC1CN/C(=C\C(=O)c2ccc(Cl)cc2)C(=O)N1 (centres undefined) | 2.39µM | ? | 3.16µM | 0.501µM | i | 0.398µM
COc1ccc(-c2cc(C)no2)cc1S(=O)(=O)NCc1cccs1 | i | nt | nt | nt | nt | nt
CC(=O)/C=C1\C(=O)N(C)c2ccccc21 | nt | nt | nt | i | nt | i
COc1ccc(OC)c(-c2noc(N3CCN(c4ccc(C(C)=O)cc4)CC3)n2)c1 | i | nt | nt | nt | nt | nt
COc1ccc(S(=O)(=O)Nc2cc3c4c(c2)CCN4C(=O)CC3)cc1OC | i | i | nt | i | nt | i
COc1ccccc1/C=C/C(=O)OCc1nc2ccccc2c(=O)[nH]1 | i | i | i | i | i | i
COc1ccc(NC(=O)/C=C/c2ccco2)cn1 | 21µM | ? | 13µM | 4µM | i | 3.2µM
CCN(c1ccccc1)S(=O)(=O)c1ccc2ccccc2c1 | i | i | nt | i[1.84 µM] | nt | i
O=C(NNC(=O)c1ccc(Br)s1)c1cccc(Cl)c1 | i | i | nt | i | nt | i
Nc1ccc(/C=C/C(=O)c2ccco2)cc1 | 6.01µM | ? | i | ? | i | i
COc1ccc(F)cc1S(=O)(=O)Nc1cccc(-c2ccc(N3CCCCCC3)nn2)c1 | 9.5µM | nt | nt | nt | nt | nt
CN(C)C(=O)CCc1ccc2c3c([nH]c2c1)[C@]1(CCc2ccccc2)[C@@H](C(=O)N2CCCCC2)C[C@H](CC(=O)NCCCn2ccnc2)C(=O)N1CC3 | nt | i | nt | nt | nt | nt
CC1=Nc2ccccc2/C1=C\c1nc(-c2ccccc2)oc1O | 17µM | i | i | i | i | i
CCOc1ccc(C(=O)Nc2c(C(N)=O)oc3ccccc23)cc1 | 11µM | i | i | i | i | i
COc1ccc(-c2nn(-c3ccc(C)c(Cl)c3)c3c2cnc2cc(OC)c(OC)cc23)cc1 | i | nt | nt | nt | nt | nt
O=C(c1cc(-c2cccc(O)c2)on1)N1CCCCC1 | 3µM | 3.7µM | ? | ? | i | ?
O=C(CC1S/C(=N/N=C/c2cccnc2)NC1=O)Nc1ccccc1 (centres undefined) | ? | i | i | i | i | i
Oc1ccccc1C1CCCCC1c1ccccc1 (centres undefined) | i | i | nt | i | nt | i
CC(=O)Nc1ccc(C(=O)N/N=C/c2ccc(F)cc2)cc1 | i | i | i | i | i | i
O=C(CCCc1ccccc1)Nc1ccc(Br)cc1F | ? | ? | nt | i | nt | ?
Cc1ccc(-c2nc(C(Cl)Cl)c3ccccc3n2)cc1 | 13.5µM | i | nt | i | nt | i
C/C(=N\Nc1ccc(C)c(Cl)c1)c1cccnc1 | 15µM | i | nt | ? | nt | ?
